From PubChem BioAssay (EPA / NIEHS) come the findings set out here.

A word on the AC50: it is the midpoint of the concentration-response curve, whichever way the signal moves.

Structures are written as SMILES. Several values for one entry are separate records, joined by “and”; a condition that tells them apart may be missing. Identical values can stand only once. Records with an inconclusive call do not appear. More than one record can exist for a structure, and the calls need not agree. Activity calls are given as the source filed them. The calls were made as follows: active = hit-call score of the fitted dose curve at least 0.9, where 1 is the maximum; inconclusive = response in the unintended direction; inactive = score below 0.9.

The nature of the experiment: TOX21_p53_BLA_p4_viability: Viability Assessment in the Tox21 HCT-116 p53 Agonism Beta-lactamase Assay, Phase 4 (AID 2283597).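 Also: hits lower the luminescence signal meaning cytotoxicity.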 The text has this: TOX21_p53_BLA_p4 is a cell-based, single-readout assay that uses HCT116, a human intestinal cell line, […] in a 1536-well plate.TOX21_p53_BLA_p4_viability is an assay readout measuring cellular ATP content and detected with CellTiter-Glo Luciferase-coupled ATP quantitation.TOX21_p53_BLA_p4_viability used a type of viability reporter where loss-of-signal activity can be used to understand changes in the cell viability. Furthermore, this assay endpoint can be referred to as a secondary readout, because this assay has produced multiple assay endpoints where this one serves a viability function. To generalize the intended target to other relatable targets, this assay endpoint is annotated to the cell cycle intended target family, where the subfamily is cytotoxicity.
Thawing Method: Place 14 mL of pre-warmed thaw medium into a 15 mL of conical tub. Remove the vial of cells to be thawed from liquid nitrogen and thaw rapidly by placing at 37C in a water bath with gentle agitation for 1-2 minutes. Decontaminate the vial by wiping with 70% ethanol before opening in a biological safety cabinet. Transfer the vial contents drop-wise into 14 mL of thaw medium in a sterile 15-mL conical tub. Centrifuge cells at 900 rpm for 4 minutes and resuspend in thaw medium. Transfer contents to the T75 tissue culture flask containing Thaw Medium and place flask in a humidified 37C/5% CO2 incubator. Switch to growth medium at first passage.Propagation Method: Aspirate medium, rinse once in DPBS, add 0.25% Trypsin/EDTA and swirl to coat the cell evenly. Add an equal volume of Growth Medium to inactivate Trypsin after 2-3 minutes incubation at 37C. Centrifuge cells at 900 rpm for 4 minutes and resuspend in growth medium. Cell should be passage or fed at least twice a week.Assay Protocol: Harvest cells from culture in growth medium and resuspend in assay medium. 2.2 Dispense 4000 cells/5 uL/well into 1536-well black/clear bottom plates using a Multidrop dispenser. After the cells were incubated at 37C for 5 hours, 23 nL of compounds dissolved in DMSO were transferred to the assay plate by a PinTool resulting in a 217-fold dilution. Incubate the plates for 16 hours at 37C, 5% CO2. Add 1 uL of 6X LiveBLAzer FRET B/G (CCF4-AM) Substrate Mixture to each well using a BioRAPTR dispenser and incubate the plates at room temperature for 2 hours. Measure fluorescence intensity at 460 and 530 nm emission and 405 nm excitation by an Envision detector. Data is expressed as the ratio of 460nm/530nm emissions. Add 4 uL of Cell-titer Glo to each well using BioRAPTR and incubate the plates at room temperature for […]. For cell viability readout that measures cytotoxicity, 4 ul/well of CellTiter-Glo reagent was added into the assay plates using a Flying Reagent Dispenser. After 30 min incubation at room temperature, the luminescence intensity in the plates was measured using a ViewLux plate reader.
Turning to `O=C1CCC(C2CCCCC2)CC1`, the molecule was called inactive.
As to `Cc1c2ccccc2c(C)c2c1ccc1ccccc12`, the molecule was called inactive and the concentration at half-maximal activity (AC50) is 56.3 µM (active).
Consider `CC(O)CC(C)(C)O` (stereo not given), for which the molecule was classed as inactive.
`CC/C(=C(/CC)c1ccc(O)cc1)c1ccc(O)cc1`: the AC50 was 46 µM (active) and the outcome was inactive.
Turning to `O=c1[nH]sc2ccccc12`, the molecule was classed as inactive.
As to `C[C@]12CC[C@@H]3c4ccc(O)cc4CC[C@H]3[C@@H]1CC[C@H]2O`, the result was inactive.
As to `CN(C[C@@H](CC[N+]12CCC(C3CCCCC3)(CC1)CC2)c1ccc(Cl)c(Cl)c1)C(=O)c1cc(C(F)(F)F)cc(C(F)(F)F)c1`, the AC50 is 14.8 µM (active).
For `OCCO`, the call was inactive.
As to `CC1(C)NC(=O)N(c2ccc([N+](=O)[O-])c(C(F)(F)F)c2)C1=O`, the molecule was called inactive.
As to `CCCCCc1ccc(N)cc1`, the molecule was called inactive.
On to `Cc1ccc(C(C)C)cc1`, for which the outcome was inactive.
In the case of `CCCCCCCCN(C)CCCCCCCC`, the molecule was called inactive.
For the molecule `CCCCCCCCCCCO`, the molecule was classed as inactive.
`Cc1cccc2ccccc12`: the result was inactive.
Still for that read-out and setting: in the case of `O=c1c(-c2ccc(O)cc2)coc2cc(O)cc(O)c12` it was “inactive”.
With `COc1cc(C(=O)NC2CCN(C)CC2)ccc1Nc1ncc2c(n1)N(C1CCCC1)CC(F)(F)C(=O)N2C`, the half-maximal activity concentration (AC50) is 42.9 µM (active).
Consider `CCCCCCCCOC(=O)c1cc(O)c(O)c(O)c1`, for which the AC50 was 32.9 µM (active).
On the same count and under the same terms, in the case of `OC12N=C(c3ccccc3)SC1Cc1cc(Cl)ccc12` (stereo not given) it was 66.6 µM (active); in that of `CC(C)(C)c1csc(-c2cc3cc(OCc4ccccc4CC(=O)O)ccc3o2)n1`, 46.1 µM (active).
Regarding `Cc1ccc2oc(CN(Cc3ccccc3)C(=O)Nc3c(F)cc(F)cc3F)c(-c3ccc(Cl)cc3)c2c1`, the molecule was classed as inactive.
In the case of `CCCCCCCCCC(=O)O`, the call was inactive.
On to `CC(=O)N1CCN(c2ccc(OC[C@H]3CO[C@](Cn4ccnc4)(c4ccc(Cl)cc4Cl)O3)cc2)CC1`, for which the molecule was called inactive and the concentration at half-maximal activity (AC50) was 58.7 µM (active).
On to `Cc1oc2c(NC(=O)c3c(Cl)cccc3Cl)cccc2c1C(C)(C)O`, for which the result was inactive.
On the same count and under the same terms, in the case of `O=C(OCCCCCCOC(=O)c1ccccc1)c1ccccc1` it was “inactive”; in that of `CC[C@H](NC(=O)c1cc(F)ccc1NS(=O)(=O)c1cccc2cccnc12)c1ccccc1`, “inactive”.
With `CCCOC(=O)c1cc(O)c(O)c(O)c1`, the molecule was classed as inactive.
Consider `Clc1ccccc1C(c1ccccc1)(c1ccccc1)n1ccnc1`, for which the AC50 was 34.5 µM (active) and 15.3 µM (active).
The same measure, in the same setting: in the case of `CCCCCCCCCCCC[N+](C)(C)C` it was 83.2 µM (active) and 46 µM (active) and 46.1 µM (active).
For the molecule `O=c1ccc2ccccc2o1`, the result was inactive.
Consider `Cc1cc(F)ccc1-c1cc(N2CC[C@@H](O)[C@H]2CO)ncc1N(C)C(=O)C(C)(C)c1cc(C(F)(F)F)cc(C(F)(F)F)c1`, for which the half-maximal activity concentration (AC50) is 27.3 µM (active).
On to `O=C(O)Cn1c(=O)n(Cc2ccc(Br)cc2F)c(=O)c2ccc(Cl)cc21`, for which the call was inactive.
With `Cc1ncc(CO)c(CO)c1O`, the result was inactive.
Regarding `CCCCOC(=O)CC(CC(=O)OCCCC)(OC(C)=O)C(=O)OCCCC`, the molecule was called inactive.
The same measure, in the same setting: in the case of `CCN(Cc1cccnc1)C(=O)c1cccc(Cl)c1[C@]1(C)C(=O)N(Cc2ccc(OC)cc2OC)c2ccc(Cl)cc21` it was “inactive”.
On the same count and under the same terms, in the case of `O=C1c2ccccc2C(=O)N1CCc1noc(-c2ccc(CN3CCCCCC3)s2)n1` it was “inactive”.
Turning to `NCc1cccc(C2CCN(C(=O)c3ccc(C#Cc4ccccc4F)o3)CC2)c1`, the half-maximal activity concentration (AC50) was 65.6 µM (active).
With `O=C1O[C@H]([C@@H](O)CO)C(O)=C1O`, the result was inactive.
